Assay [1] is described as follows: TOX21_p53_BLA_p2_viability: Viability Assessment in the Tox21 HCT-116 p53 Agonism Beta-lactamase Assay, Phase 2 (AID 2283591).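 Further: compound exposure lasted 16 h at 37 °C; actives lower the ATP signal meaning cytotoxicity.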 The essentials:
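Cytotoxicity readout: CellTiter-Glo ATP luminescence, 30 min at room temperature, after the beta-lactamase read. Cells were HCT116 exposed 16 h at 37C to compounds pin-transferred at 217-fold dilution from DMSO stocks.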

Assay [2] deals with Cellular tumor antigen p53 (Homo sapiens) (UniProt P04637). Description: TOX21_p53_BLA_p2_ratio: Tox21 HCT-116 p53 Agonism Beta-lactamase Assay, Ratio, Phase 2 (AID 2283592). The essentials:
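Plated HCT116 p53-bla cells (4000/well) received compound after 5 h, then 16 h at 37C/5% CO2. CCF4-AM added, 2 h RT. Ratio of 460 to 530 nm emission taken as the p53 reporter signal.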

Assay [3] in a line: TOX21_p53_BLA_p3_viability: Viability Assessment in the Tox21 HCT-116 p53 Agonism Beta-lactamase Assay, Phase 3 (AID 2283593).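 Further: cells exposed to compound for 16 h before reading.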 In outline:
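Cellular ATP was quantified by CellTiter-Glo luminescence, read after 30 min at room temperature. Beforehand, HCT116 cells (4000/well) received compound 5 h post-seeding, 217-fold diluted from DMSO, then incubated 16 h at 37C.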

In assay [4] the target is Cellular tumor antigen p53 (Homo sapiens) (UniProt P04637). Description: TOX21_p53_BLA_p3_ratio: Tox21 HCT-116 p53 Agonism Beta-lactamase Assay, Ratio, Phase 3 (AID 2283596). In outline:
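Cells were seeded at 4000/well, rested 5 h at 37C, then dosed with DMSO compound solutions (217-fold dilution) for 16 h. CCF4-AM substrate was loaded for 2 h at room temperature, and the 460/530 nm emission ratio was fitted for gain of signal versus DMSO.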

The nature of assay [5]: TOX21_p53_BLA_p4_viability: Viability Assessment in the Tox21 HCT-116 p53 Agonism Beta-lactamase Assay, Phase 4 (AID 2283597).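 Further: hits lower the luminescence signal meaning cytotoxicity.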 In outline: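 Readout: ATP luminescence (CellTiter-Glo), measured 30 min after reagent addition at RT. The reagent followed a 2 h CCF4-AM incubation, and the cells had been exposed to compound for 16 h at 37C.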
Assay [6] concerns the target Cellular tumor antigen p53 (Homo sapiens) (UniProt P04637). Description: TOX21_p53_BLA_p5_ratio: Tox21 HCT-116 p53 Agonism Beta-lactamase Assay, Ratio, Phase 5 (AID 2283599). The essentials: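 Beta-lactamase reporter ratio (blue 460 nm over green 530 nm, 405 nm excitation) after 2 h CCF4-AM loading, in HCT-116 cells exposed 16 h at 37 C to compounds pinned at 217-fold dilution. Increases relative to DMSO baseline scored.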

Assay [7] in a line: TOX21_p53_BLA_p5_viability: Viability Assessment in the Tox21 HCT-116 p53 Agonism Beta-lactamase Assay, Phase 5 (AID 2283600). The essentials: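 Workflow: seed 4000 cells per well, wait 5 h, add compounds (DMSO, 217-fold dilution), incubate 16 h, load CCF4-AM 2 h, add CellTiter-Glo, read luminescence after 30 min.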
Assay [8] has as its target Cellular tumor antigen p53 (Homo sapiens) (UniProt P04637). Description: TOX21_p53_BLA_p4_ratio: Tox21 HCT-116 p53 Agonism Beta-lactamase Assay, Ratio, Phase 4 (AID 2283601). In outline: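 Signal is the blue/green (460nm/530nm) ratio of cleaved versus uncleaved CCF4-AM substrate, read after 2 h substrate loading. Cells were HCT116 carrying the p53-responsive beta-lactamase reporter, dosed 16 h at 37C, 5% CO2; CellTiter-Glo measured in parallel.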

The target of assay [9] is PGR (gene 5241) (UniProt P06401). Description: TOX21_PR_BLA_Followup_Agonist_ratio: Tox21 HEK293 Progesterone Receptor (PR) Agonism Beta-lactamase Follow-Up Assay, Ratio (AID 2283933). In outline:
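Cells were seeded and held 6 hr before compound addition, exposed for 16 hr at 37C, then given FRET substrate for 2 hr at room temperature. Agonism was scored from the blue/green substrate cleavage ratio against DMSO controls.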

The target is the same in assay [10]. Description: TOX21_PR_BLA_Followup_Antagonist_ratio: Tox21 HEK293 Progesterone Receptor (PR) Antagonism Beta-lactamase Follow-Up Assay, Ratio (AID 2283934).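 Further: PR-UAS-bla HEK293T cells stimulated with 1 nM R5020 agonist for 16 hr.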 In outline: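 Cells are plated, rested 6 hr, then dosed with test compound in DMSO and challenged with 1 nM promegestone. After 16 hr incubation, substrate loading for 2 h at room temperature precedes fluorescence reading; viability is measured in the same wells.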

Assay [11] is described as follows: TOX21_PR_BLA_Followup_Agonist_viability: Viability Assessment in the Tox21 HEK293 Progesterone Receptor (PR) Agonism Beta-lactamase Follow-Up Assay (AID 2283935).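 Further: signal loss means lower viability so actives are cytotoxic.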 The essentials:
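Cells were plated in medium with 2% charcoal-stripped FBS and rested 6 hr. Compounds in DMSO were then added for 16 hr at 37C, followed by the FRET substrate step and CellTiter-Glo luminescence after 30 min.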

A short description of assay [12]: TOX21_PR_BLA_Followup_Antagonist_viability: Viability Assessment in the Tox21 HEK293 Progesterone Receptor (PR) Antagonism Beta-lactamase Follow-Up Assay (AID 2283936).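 Further: cells exposed to compound with R5020 agonist for 16 h; hits lower the luminescence signal meaning cytotoxicity.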 The essentials: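 PR-UAS-bla HEK293T cells in medium with 2% charcoal-stripped FBS were treated with compounds plus R5020 for 16 hr at 37C. After the beta-lactamase read, CellTiter-Glo was added to the same wells and luminescence read after 30 min at room temperature.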

The target in assay [13] is PGR (gene 5241) (UniProt P06401). Description: TOX21_PR_LUC_Followup_Agonist: Tox21 HEK293 Progesterone Receptor (PR) Agonism Luciferase Follow-Up Assay (AID 2283937; active means hit-call score of the fitted dose curve at least 0.9, where 1 is the maximum; inactive means score below 0.9). In outline:
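Seed HEK293-PR-A-luc cells, wait 5 h, add compounds in DMSO, incubate 16 h at 37C, add ONE-Glo, read luminescence after 30 min. Activity is increase over DMSO controls; run with a viability counter-screen.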

Assay [14] is described as follows: TOX21_PR_LUC_Followup_Agonist_viability: Viability Assessment in the Tox21 HEK293 Progesterone Receptor (PR) Agonism Luciferase Follow-Up Assay (AID 2283941).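 Further: loss of signal means cytotoxicity so actives lower viability.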 The essentials: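 Multiplexed viability endpoint of the PR agonist luciferase follow-up: HEK293-PR-A-luc cells treated 16 h at 37C, with viability scored as decrease in CellTiter-Glo ATP signal.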

Records with an inconclusive call do not appear. Calls of active or inactive are those of the source. How the source made its calls, unless noted: active means hit-call score of the fitted dose curve at least 0.9, where 1 is the maximum; inconclusive means response in the unintended direction; inactive means score below 0.9.

Sequence of PGR (gene 5241) (P06401 whole entry, looked up): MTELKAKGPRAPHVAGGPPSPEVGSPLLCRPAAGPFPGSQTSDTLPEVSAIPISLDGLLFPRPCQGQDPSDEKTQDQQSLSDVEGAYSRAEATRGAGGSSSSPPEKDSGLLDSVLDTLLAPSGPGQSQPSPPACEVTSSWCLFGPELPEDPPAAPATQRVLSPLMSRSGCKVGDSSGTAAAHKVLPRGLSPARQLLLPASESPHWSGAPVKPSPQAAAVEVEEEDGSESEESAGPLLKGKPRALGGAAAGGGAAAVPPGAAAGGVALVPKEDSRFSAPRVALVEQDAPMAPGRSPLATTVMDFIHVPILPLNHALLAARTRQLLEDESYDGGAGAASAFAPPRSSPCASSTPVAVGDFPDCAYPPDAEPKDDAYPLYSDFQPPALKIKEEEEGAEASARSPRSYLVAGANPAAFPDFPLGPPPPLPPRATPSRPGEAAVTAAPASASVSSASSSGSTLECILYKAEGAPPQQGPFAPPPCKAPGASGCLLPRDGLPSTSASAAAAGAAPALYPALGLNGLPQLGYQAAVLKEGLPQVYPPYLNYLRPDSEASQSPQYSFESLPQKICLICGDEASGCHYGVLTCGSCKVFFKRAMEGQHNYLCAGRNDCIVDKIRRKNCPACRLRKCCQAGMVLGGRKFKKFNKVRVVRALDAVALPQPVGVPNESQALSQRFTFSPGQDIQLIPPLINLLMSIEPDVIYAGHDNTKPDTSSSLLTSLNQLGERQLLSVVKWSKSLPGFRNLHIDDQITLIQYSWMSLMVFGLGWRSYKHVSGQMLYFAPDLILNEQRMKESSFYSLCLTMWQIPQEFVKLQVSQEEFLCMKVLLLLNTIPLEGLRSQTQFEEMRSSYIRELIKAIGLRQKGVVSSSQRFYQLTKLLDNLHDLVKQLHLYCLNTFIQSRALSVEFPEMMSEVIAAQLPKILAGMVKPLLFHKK
Sequence of Cellular tumor antigen p53 (Homo sapiens) (P04637 whole entry, looked up): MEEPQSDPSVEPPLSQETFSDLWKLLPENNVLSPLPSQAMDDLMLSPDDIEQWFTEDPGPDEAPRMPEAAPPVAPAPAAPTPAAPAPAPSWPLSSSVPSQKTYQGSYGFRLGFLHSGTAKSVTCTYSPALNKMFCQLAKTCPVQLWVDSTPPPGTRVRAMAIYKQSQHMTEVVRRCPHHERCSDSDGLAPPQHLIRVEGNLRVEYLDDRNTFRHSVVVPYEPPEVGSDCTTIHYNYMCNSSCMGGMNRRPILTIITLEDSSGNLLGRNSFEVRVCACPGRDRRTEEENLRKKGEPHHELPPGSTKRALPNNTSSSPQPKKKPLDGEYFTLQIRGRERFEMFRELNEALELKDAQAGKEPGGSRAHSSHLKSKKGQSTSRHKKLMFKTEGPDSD

Consider `COC(=O)C1=C(C)NC(COC(N)=O)=C(C(=O)OC(C)C)C1c1cccc(Cl)c1Cl` (stereo not given), for which the compound was called inactive (in assay [1]; in assay [3]; in assay [4]; in [7]; with PGR (gene 5241) [10]; in [11]). Moreover, the compound was called inactive (in assay [12]; with PGR (gene 5241) [13]; in [14]). Besides, the AC50 is 33.5 µM (active) in assay [2]; 35.2 µM (active) in assay [5]; 25.5 µM (active) in [6]; 28.8 µM (active) in assay [8]; 23 µM (active) with PGR (gene 5241) [9].
Take `COC(=O)C1=C(C)NC(C)=C(C(=O)OCCN2CCN(C(c3ccccc3)c3ccccc3)CC2)C1c1cccc([N+](=O)[O-])c1` (stereo not given): the result in [1], in [2], in assay [3], in [4], in assay [5] and in assay [6] was inactive. Besides, the result (in assay [7]; in [8]; with PGR (gene 5241) [9]; in the assay with PGR (gene 5241) [10]; in [11]; in assay [12]) was inactive. The result (with PGR (gene 5241) [13]; in assay [14]) was inactive.
For `Oc1ccc(N=Nc2ccccc2)cc1`, the outcome (in assay [1]; in assay [7]; with PGR (gene 5241) [9]; in [11]; in assay [12]; with PGR (gene 5241) [13]) was inactive. In addition, the compound was called inactive in [14]. In addition, the AC50 in assay [2] is 87.4 µM (active); in [3], 75 µM (active); in assay [4], 87.5 µM (active); in assay [5] it was 75.7 µM (active); in assay [6], 74.7 µM (active); in assay [8], 87.8 µM (active). For the same compound, in the assay with PGR (gene 5241) [10], the AC50 was 27.5 µM (active).
For the compound `Cc1ncc(C[n+]2csc(CCOP(=O)(O)O)c2C)c(N)n1`, the compound was classed as inactive in [1], in assay [2], in [3], in assay [4], in assay [5] and in assay [6]. Moreover, the call in assay [7] and in assay [8] was inactive.

The values are drawn from PubChem BioAssay (EPA / NIEHS).
